PubChem BioAssay (NCATS)
Results filed as inconclusive are left out. The source made the active and inactive calls. The call rests on the fitted dose curve; in most records, active means well fitted inhibition curve with a large enough effect; inconclusive means small, poorly fitted or top-dose-only effect; inactive means flat fitted curve, though single readings scatter.

Experiments:
Assay in all cases: qHTS profiling for inhibitors of Plasmodium falciparum proliferation (AID 504749); further: nearly all actives have a fitted effect of over 60% in size
Settings in all cases: P. falciparum in erythrocytes, SYBR Green DNA, 72 h; series mostly up to 28.7 µM
[1] = tested on: AA1029
Summary of the method: (§1)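 SYBR Green fluorescence (ex 485 nm, em 535 nm) reports parasite DNA after 72 h compound exposure of infected red cells at 0.3% parasitemia, 2.5% hematocrit; signal normalized to 0.29 uM artemisinin and vehicle wells.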

[2] = tested on: CP211
Summary of the method: as §1

[3] = tested on: CP215
Summary of the method: as §1

[4] = tested on: CP260
Summary of the method: as §1

[5] = tested on: CP297
Summary of the method: as §1

[6] = tested on: CP315
Summary of the method: as §1

[7] = tested on: CP335
Summary of the method: as §1

[8] = tested on: DIV14
Summary of the method: as §1

[9] = tested on: DIV17
Summary of the method: as §1

[10] = tested on: DIV30
Summary of the method: as §1

[11] = tested on: FAB9
Summary of the method: as §1

[12] = tested on: GB4
Summary of the method: as §1

[13] = tested on: ICS
Summary of the method: as §1

[14] = tested on: JCK
Summary of the method: as §1

[15] = tested on: N140
Summary of the method: as §1

[16] = tested on: P93_24
Summary of the method: as §1

[17] = tested on: PAD
Summary of the method: as §1

[18] = tested on: PC15
Summary of the method: as §1

[19] = tested on: TAB165
Summary of the method: as §1

[20] = tested on: W2
Summary of the method: as §1

Measured: Potency

OCCN1CC(O)C(O)C(O)C1CO (centres undefined)
inactive: all assays above

CC1OC(OC2CCC3(C)C(CCC4C3CC(O)C3(C)C(C5=CC(=O)OC5)CCC43O)C2)CC(O)C1OC1CC(O)C(OC2CC(O)C(OC3OC(CO)C(O)C(O)C3O)C(C)O2)C(C)O1 (centres undefined)
inactive: all assays above

C[C@H]1OC(OC2C(O)[C@@H](O)C(OC3C(O)[C@@H](O)C(O)O[C@@H]3CO)O[C@@H]2CO)[C@H](O)C(O)C1N[C@H]1C=C(CO)[C@@H](O)[C@H](O)C1O (some centres undefined)
inactive: all assays above

CC(=O)OCC(=O)[C@@]1(O)CCC2C3C[C@H](C)C4=CC(=O)C=CC4(C)C3C(O)CC21C (some centres undefined)
not listed: [8]
inactive: all other assays above
